Reference: PubChem BioAssay AID680 (PCMD, 2007)
Screen size: about 62,000 compounds; about 120 (0.19%) were called active. Rule as the data show it: active = inhibition above about 20% (passing the limit was not always enough); inactive = the rest. The list comes from a sample in which actives are over-represented; it also holds similar structures and randomly drawn compounds.

The compounds below were run against Coagulation factor XI (Homo sapiens) (UniProt P03951) (assay: FXIa protease inhibitors in compound pools, primary screen, biochemical, 10-compound mixtures (AID 680;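 also: each value is inhibition by a whole ten-compound pool holding the compound; 0% = enzyme with no mixture and 100% = wells lacking enzyme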)). Conditions: purified FXIa, fluorogenic substrate, pooled mixtures; at 5 µM; hits give high values.
Chain of Coagulation factor XI (Homo sapiens) (P03951 19-387 limits assumed): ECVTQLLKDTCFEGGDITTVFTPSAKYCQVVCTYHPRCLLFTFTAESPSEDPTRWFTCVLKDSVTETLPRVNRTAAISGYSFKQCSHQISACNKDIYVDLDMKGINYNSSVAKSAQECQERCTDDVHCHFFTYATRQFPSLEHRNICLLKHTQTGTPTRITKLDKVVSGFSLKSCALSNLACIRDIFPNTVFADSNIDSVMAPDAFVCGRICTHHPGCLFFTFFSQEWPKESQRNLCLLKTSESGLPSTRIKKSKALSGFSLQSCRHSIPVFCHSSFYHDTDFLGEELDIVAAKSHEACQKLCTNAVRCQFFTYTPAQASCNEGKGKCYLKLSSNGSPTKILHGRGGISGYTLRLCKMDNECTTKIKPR
Chain of Coagulation factor XI (Homo sapiens) (P03951 388-625 limits assumed): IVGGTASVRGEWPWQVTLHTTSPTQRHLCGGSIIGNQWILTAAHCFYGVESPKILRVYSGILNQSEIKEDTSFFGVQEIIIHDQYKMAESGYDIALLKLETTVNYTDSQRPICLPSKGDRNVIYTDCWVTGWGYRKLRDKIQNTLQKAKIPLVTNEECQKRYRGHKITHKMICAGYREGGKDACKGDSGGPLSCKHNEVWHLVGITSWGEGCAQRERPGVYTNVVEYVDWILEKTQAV

Row | SMILES | inhibition
1 | CCC(C)Sc1nnc(-c2c[nH]c3ccccc23)n1CCOC (configuration not stated) | 4.33% (inactive)
2 | Cc1nc2nc[nH]n2c(=O)c1NC(=O)c1cccc(OCC(C)C)c1 | 8.27% (inactive)
3 | CCOC(=O)NC(C(F)(F)F)(C(F)(F)F)P(=O)(c1ccccc1)c1ccccc1 | 22.6% (active)
4 | c1ccc(COc2nsnc2N2CCOCC2)cc1 | 11.9% (inactive)
5 | O=C(c1cccc2ccccc12)N1CCN(c2ccccc2F)CC1 | -1.32% (inactive)
6 | O=C(CC1(O)C(=O)N(CN2CCOCC2)c2ccccc21)c1ccccc1 (configuration not stated) | 4.51% (inactive)
7 | CCC(=NC1CC(C)(C)NC(C)(C)C1)C1=C(O)CC(C)(C)CC1=O | -8.62% (inactive)
8 | CCOC(=O)C1CCN(C(=O)Cc2c(C(=O)O)[nH]c3ccccc23)CC1 | 6.1% (inactive)
9 | CCc1ccccc1NC1c2ccccc2C(=O)N1c1cccnc1 (configuration not stated) | -0.145% (inactive)
10 | CC(C)(C)n1c(=O)[nH]c2c(c1=O)CCC2 | 5.49% (inactive)
11 | CCC(=O)c1ccc(OCC(O)CN2C(=O)NC(C)(C)C2=O)cc1 (configuration not stated) | 11.4% (inactive)
12 | CCN(CC)CCCNC(=O)c1cc(-c2cccc(Cl)c2)on1 | 5.02% (inactive)
13 | O=C(CSc1nnc(-c2ccco2)n1Cc1ccccc1)NC(=O)NCc1ccco1 | 2.1% (inactive)
14 | CCOC(=O)c1cc2sccc2n1Cc1ccc(C#N)cc1 | 0.72% (inactive)
15 | CC1Cc2ccccc2N1C(=O)Cn1cnc2ccccc2c1=O (configuration not stated) | 3.86% (inactive)
16 | CN(C)CCNC(CC(=O)Nc1ccc(Cl)c(Cl)c1)C(=O)O (configuration not stated) | 0.68% (inactive)
17 | O=C(NCCCN1CCN(c2ccccc2F)CC1)C1CCC(=O)N1C1CCCCC1 (configuration not stated) | 0.475% (inactive)
18 | COc1cccc(NC(=O)CN(C)S(=O)(=O)c2ccc(C)cc2)c1 | -2.5% (inactive)
19 | Cn1c(NC(=O)c2ccco2)c(-c2ccccc2Cl)c(=O)c2ccccc21 | 7.49% (inactive)
20 | Cc1cccc(NC(=O)C2CCCN2S(=O)(=O)c2ccc(F)cc2)c1C (configuration not stated) | 23.4% (active)
21 | CCC(=O)c1cc2c(cc1NC(=O)c1cccs1)OCCO2 | 1.74% (inactive)
22 | CCOC(=O)N1CCN(C(=O)CSc2nnc(-c3c[nH]c4ccccc34)n2CCOC)CC1 | 6.18% (inactive)
23 | COc1ccc2c(CC(=O)Nc3nnc(C4CC4)s3)coc2c1 | 4.86% (inactive)
24 | CCOC(=O)C(CC)Sc1ncnc2c1nnn2-c1ccc(F)cc1 (configuration not stated) | 14% (inactive)
25 | O=C1OC(NC(=O)c2ccccc2)C(N2CCOCC2)=C1Cl (configuration not stated) | 1.5% (inactive)

Row | SMILES | inhibition
26 | O=C1CSC(c2cccc(F)c2)N1c1ccccc1F (configuration not stated) | 1.83% (inactive)
27 | O=C(CS(=O)(=O)c1cn(Cc2ccc(Cl)cc2)c2ccccc12)N1CCOCC1 | -16.2% (inactive)
28 | O=C(CSc1nnc2scc(-c3ccc(F)cc3)n12)NCc1ccco1 | 2.54% (inactive)
29 | COc1ccc(CN2C(=O)CN=C2Nc2ccc(C)cc2C)cc1 | 9.03% (inactive)
30 | COc1ccc(-c2n[nH]c(C)c2-c2ccc(OC)c(OC)c2)c(O)c1 | 5.75% (inactive)
31 | COc1ccc(CCNC(=O)C2CCCN(Cc3nc(-c4cccc(Cl)c4)oc3C)C2)cc1OC (configuration not stated) | 10.1% (inactive)
32 | O=C(Cn1nc(Cc2cccnc2)c2ccccc2c1=O)NCC1CCCO1 (configuration not stated) | 1.16% (inactive)
33 | CC1COC2C(O1)N(S(C)(=O)=O)CCN2S(C)(=O)=O (configuration not stated) | 1.71% (inactive)
34 | CCOC(=O)Cn1c(CN(Cc2ccccc2)Cc2ccccc2)nc2c1c(=O)[nH]c(=O)n2C | -7.29% (inactive)
35 | C=C(C)COc1ccc(-c2n[nH]c(C)c2-c2ccccc2OC)c(O)c1 | 21.4% (active)
36 | CCc1nnc(NC(=O)c2cccs2)s1 | 5.55% (inactive)
37 | CCN(c1ccccc1)S(=O)(=O)c1ccc(N)cc1 | 0.065% (inactive)
38 | CC(C)c1nnc(NC(=O)C2CCCN2S(=O)(=O)c2ccc(Cl)cc2)s1 (configuration not stated) | 9.37% (inactive)
39 | COc1ccc(-c2c(C)nn3c(N4CCC(C(=O)N5CCCCC5)CC4)cc(C)nc23)cc1OC | 8.56% (inactive)
40 | Cc1c2cn[nH]c(=O)c2c(C)n1Cc1ccc(F)cc1 | 3.31% (inactive)
41 | COc1ccc(CCN2CNc3c(c(=O)n(C)c(=O)n3C)C2)cc1OC | 10.4% (inactive)
42 | O=c1c(-c2ccccc2)coc2c(CN3CCOCC3)c(O)ccc12 | -0.725% (inactive)
43 | CCOC(=O)C1CCN(C(=O)COc2cc(C)c(Br)c(C)c2)CC1 | -1.91% (inactive)
44 | CCOC(=O)c1sc(/N=C/Nc2nc(C)c(C(=O)OCC)s2)nc1C | 5.51% (inactive)
45 | Cc1cccc(Cn2c(N3CCN(c4ccccc4)CC3)nc3c2c(=O)n(C)c(=O)n3C)c1 | -1.79% (inactive)
46 | Cc1cc(C)cc(N(CC(=O)NCC2CCCO2)S(=O)(=O)c2c(C)noc2C)c1 (configuration not stated) | 12.7% (inactive)
47 | CC(=O)NC(C)(C)C1CC=C(C)/C(=N\O)C1 (configuration not stated) | 6.99% (inactive)
48 | Cc1ccc(S(=O)(=O)N2CCC(C(=O)OCC(=O)N3CC(=O)Nc4ccccc43)CC2)cc1 | -8.9% (inactive)
49 | O=C(Nc1ccccc1)N(Cc1cccnc1)Cc1ccco1 | 9.03% (inactive)
50 | CCc1ccc(-c2nnn(Cc3nc4ccccc4s3)n2)cc1 | 9.76% (inactive)

Row | SMILES | inhibition
51 | CCc1c(C)nc2ncnn2c1N1CCC(C(=O)NCc2ccc3c(c2)OCO3)CC1 | 8.05% (inactive)
52 | CCC(=O)Nc1ccc(C(=O)CSc2nnc(CNc3ccc(Cl)cc3)o2)cc1OC | 1.04% (inactive)
53 | CCOC(=O)N1CCC(Nc2c(NCCCN3CCN(c4ccc(OC)cc4)CC3)c(=O)c2=O)CC1 | 12.6% (inactive)
54 | CCn1c(SCCC(C)C)nnc1-c1c[nH]c2ccccc12 | 27.8% (active)
55 | Cc1ccc(S(=O)(=O)N2CCCC2C(=O)NCc2ccco2)cc1 (configuration not stated) | 3.07% (inactive)
56 | CCn1cc(C(=O)N2CCN(C3CCCCC3)CC2)c2cc(OC)c(OC)cc2c1=O | 4.42% (inactive)
57 | CN(Cc1ccccc1)Cc1ccccc1F | 11% (inactive)
58 | CC(C)c1ccc(NC(=O)NC2CCCCC2)cc1 | -11.2% (inactive)
59 | C=CCN(c1ccc(C(N)=O)cc1)S(C)(=O)=O | 9.34% (inactive)
60 | NC(=O)COc1ccc2c3c(c(=O)oc2c1)CCCCC3 | -3.05% (inactive)
61 | Cc1ccc(-c2csc3nnc(SCC(=O)NCc4ccco4)n23)cc1 | 25.9% (active)
62 | CCOCCOC(=O)C1=C(C)N(C)C(=O)NC1c1ccccc1F (configuration not stated) | 5% (inactive)
63 | Cc1ccc2nc(NCCCNC(=O)c3cnccn3)c(C#N)cc2c1 | -0.515% (inactive)
64 | CCSC(C)CC1C/C(=N/O)c2c(C)noc2C1 (configuration not stated) | 0.87% (inactive)
65 | COc1ccc(CCNC(=O)CSc2nnc(CNC(=O)c3cccs3)o2)cc1OC | 4.31% (inactive)
66 | CCOC(=O)Nc1ccccc1N1C(=O)c2ccccc2C1=O | 7.59% (inactive)
67 | COc1ccc(Cc2nnc(NS(=O)(=O)Cc3ccccc3)s2)cc1 | 10.4% (inactive)
68 | O=C(c1ccccc1)c1ccc(OC(=O)N2CCCC2)cc1 | 5.6% (inactive)
69 | CC(C)(C)NC(=O)C(c1ccncc1)N(C(=O)CNC(=O)c1ccco1)c1ccc2c(c1)OCO2 (configuration not stated) | 8.32% (inactive)
70 | COc1cccc(-n2cc3c(c2-c2ccccc2)c(=O)n(C)c(=O)n3C)c1 | 3.95% (inactive)
71 | Cc1ccc(S(=O)(=O)N(C)CC(=O)N2CCc3ccccc32)cc1 | 4.38% (inactive)
72 | Cc1cnc(C(=O)OCC(=O)Nc2ccc(Cl)cc2Cl)cn1 | 6% (inactive)
73 | CCOc1ccccc1NC(=O)C1CCN(S(=O)(=O)c2c(C)nn(C)c2C)CC1 | 9% (inactive)
74 | COc1ccc(N2CCN(C(=O)CSc3nnc4ncccn34)CC2)cc1 | 3.9% (inactive)
75 | CCN(CC)CCN1C(=O)C(=O)/C(=C(/O)c2ccccc2)C1c1ccccc1F (configuration not stated) | 4.21% (inactive)

Row | SMILES | inhibition
76 | CN(CCCC(=O)Nc1nccs1)S(=O)(=O)c1ccc(Cl)cc1 | 2.62% (inactive)
77 | Cc1ccccc1Cn1c(=O)[nH]c2ccccc21 | 4.81% (inactive)
78 | O=S(=O)(c1cccc(-c2nnc(SC(F)F)n2-c2ccccc2)c1)N1CCCCC1 | 6.38% (inactive)
79 | Cc1csc(NC(=O)NC2(C(F)(F)F)Oc3ccccc3O2)n1 | 0.345% (inactive)
80 | O=C(Nc1ccc(Cl)cn1)c1cnn2cccnc12 | 3.33% (inactive)
81 | Cc1cc(C)c2c(n1)nn1c(-n3ccnc3)cc(C)nc21 | 4.82% (inactive)
82 | O=C(CN1CCN(c2ccccc2F)CC1)c1ccc2c(c1)OCO2 | 4.78% (inactive)
83 | CC(C)(C)c1csc(NC2=NS(=O)(=O)c3ccccc32)n1 | 0.915% (inactive)
84 | CCSc1nc2c(c(=O)[nH]1)C(c1cccnc1)C(C(=O)OC(C)C)=C(C)N2 (configuration not stated) | 7.07% (inactive)
85 | O=C(O)CN(Cc1ccco1)S(=O)(=O)c1ccccc1 | 2.68% (inactive)
86 | COc1ccc(CCN2C(=O)c3[nH]nc(-c4ccccc4O)c3C2c2ccc(C)cc2)cc1OC (configuration not stated) | 8.98% (inactive)
87 | COC(=O)C1=C(C)NC2=C(C(=O)c3ccccc32)C1c1ccc(-c2ccc(C(=O)O)cc2)o1 (configuration not stated) | 8.48% (inactive)
88 | CN(C)CCCNC(=O)c1ccc2[nH]c3ccccc3c2c1 | 3.52% (inactive)
89 | COc1ccc(C)cc1NC(=O)CSc1nc(SC)ns1 | 6.14% (inactive)
90 | CN(C(=O)c1ccno1)c1nnc(-c2cccnc2)s1 | 0.72% (inactive)
91 | O=C(c1cccc(C(=O)N2CCN(c3ccc(F)cc3)CC2)c1)N1CCN(c2ccc(F)cc2)CC1 | 0.53% (inactive)
92 | CSc1ccc(S(=O)(=O)NCc2ccc(Cl)cc2)cc1 | 7.5% (inactive)
93 | O=C(NCc1ccc2c(c1)OCO2)c1cc2c(s1)CS(=O)(=O)C2 | 1.71% (inactive)
94 | Cc1sc2c(c1C)c(=O)n(-c1ccccc1)c1nncn21 | 0.14% (inactive)
95 | Cc1ccc2nc(-c3ccc(SCC(=O)Nc4cc(C)on4)nc3)[nH]c2c1 | -9.14% (inactive)
96 | Cc1cccc(NC(=O)CSC(N)=O)c1C | 4.87% (inactive)
97 | CN1CCN(C(=O)c2ccc(NS(=O)(=O)c3ccccc3)cc2)CC1 | 1.27% (inactive)
